# Bioassay records from PubChem.
# PI4K2A block – blocks human PI4K2A kinase activity | Q9BTU6 | purified PI4K2A, ADP-Glo luminescence, 1 h; active compounds read low | activity change, negative = inhibition, % at 76.9 µM | 420,000 compounds, 0.13% hits | AID 1346378; in the data active = activity change below about -50%; inconclusive = mostly about -30% to -49%
# Target sequence (Q9BTU6 whole entry, looked up): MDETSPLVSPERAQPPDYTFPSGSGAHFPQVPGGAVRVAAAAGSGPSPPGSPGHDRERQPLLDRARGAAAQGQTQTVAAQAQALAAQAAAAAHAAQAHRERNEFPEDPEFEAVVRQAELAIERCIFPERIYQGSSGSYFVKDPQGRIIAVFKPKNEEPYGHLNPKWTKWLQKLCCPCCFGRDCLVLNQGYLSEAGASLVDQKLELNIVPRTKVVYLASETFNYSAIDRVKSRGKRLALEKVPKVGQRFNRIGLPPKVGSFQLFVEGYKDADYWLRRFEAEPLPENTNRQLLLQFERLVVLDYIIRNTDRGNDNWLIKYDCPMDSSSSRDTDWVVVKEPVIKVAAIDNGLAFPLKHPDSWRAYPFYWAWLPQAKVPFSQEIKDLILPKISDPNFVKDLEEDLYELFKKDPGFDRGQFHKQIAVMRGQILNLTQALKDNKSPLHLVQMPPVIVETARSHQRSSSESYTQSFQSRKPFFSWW
#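 ADP-Glo luminescence measured ADP generated by PI4K2A enzyme (4 ug/mL before mixing) with 1.2 mM PI substrate (pre-mix) and 300 microM ATP (pre-mix). Tris pH7.5 buffer with MgCl2, Triton X-100; 1 h reaction at ambient temperature.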
# GALK inh – blocks human galactokinase activity | AID 1868 | Purified GALK, Kinase-Glo residual ATP luminescence | Potency, µM (top dose mostly 57.5 µM), usual class: inhibitors | 270,000 compounds, 0.007% hits | P51570
#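 5 nM enzyme, 35 uM ATP, 100 uM galactose, 20 mM HEPES pH8.0, 5 mM MgCl2; 1 h RT; residual ATP by Kinase-Glo Plus luminescence, qHTS format.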
# TrxR1 substrate – is turned over as a substrate by rat TrxR1. 390,000 compounds, 0.01% hits. AID 588456. purified TrxR1 substrate turnover, NADPH consumption readout. O89049. Potency, µM (highest dose often 114 µM); also: nearly all actives have a fitted effect of over 50% in size
#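 Rat TrxR1, dispensed at 90 nM, was prereduced with 400 uM NADPH (final) for 5 min at ~22 deg C, then incubated with compound 15 min before 400 uM selenite. A first-read NADPH fluorescence drop versus no-compound background flagged substrates.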
# TrxR1 inh – blocks rat thioredoxin reductase 1 | 390,000 compounds, 1% hits | recombinant rTrxR1, NADPH fluorescence consumption, selenite substrate | Potency, µM (top dose mostly 114 µM), usual class: inhibitors | AID 588453 | O89049; also: nearly all actives have a fitted effect of over 65% in size
#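 Rat TrxR1 (90 nM in the dispensed reagent) was pre-reduced with 400 uM NADPH for 5 min at room temperature, then incubated with compound for 15 min. After 400 uM selenite was added, NADPH fluorescence (Ex 340/Em 450 nm) was followed for 8 min.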
# Numbers stand for hits; n = inactive; u = inconclusive; x = no result given; [ ] = dose if it differs, or a comment. Rows were chosen to be rich in hits. Some 1.1% of all compounds tested hit in one or more screens of this group. Unless noted, calls follow the shape of the dose curve; as a rule, active = well fitted curve in the direction sought with a large enough effect; inconclusive = small, poorly fitted or top-dose-only effect, or another doubt; inactive = no such curve, though single readings can be large; an effect the other way counts as inactive or inconclusive.
SMILES,PI4K2A block,GALK inh,TrxR1 substrate,TrxR1 inh
O=C(c1ccc(Br)o1)N1CCC(c2nc3ccccc3[nH]2)CC1,n,x,n,45µM
CCN(CC)CCN1C(=O)C(O)=C(C(=O)c2cccs2)C1c1ccc(C)o1 (stereo not given),n,n,n,15.8µM
C#CCOCCOCCOCCNc1nc(N2CCN(C(=O)CCCCCCCCCCNC(=O)[C@H](CCCCN)n3cc(CCO)nn3)CC2)nc(N2CCN(C(=O)CCCCCCCCCCNC(=O)[C@@H]([C@H](C)O)n3cc(C)nn3)CC2)n1,n,x,n,50µM
C#CCOCCOCCOCCNc1nc(N2CCN(C(=O)[C@H](CCC(=O)O)n3cc(C(N)CC(C)C)nn3)CC2)nc(N2CCN(C(=O)[C@H](Cc3cc4ccccc4[nH]3)n3cc(C(N)CC(C)C)nn3)CC2)n1 (stereo not given in full),n,n,n,28µM
COc1ccc(C(C)=O)cc1COC(=O)CNC(=O)c1ccccc1F,n,n,n,15.8µM
O=C1S/C(=C\c2ccc(N3CCOCC3)o2)C(=O)N1Cc1ccc(F)cc1,n,n,n,2.51µM
O=C(O)c1ccc2c(c1)C(=O)N(CCc1c[nH]c3ccccc13)C2=O,n,n,n,n
CCOC(=O)c1cc2c(=Cc3ccc(N(C)C)cc3)c3ccccc3n2[n+]1C,-51,x,n[11.4 µM],n[11.4 µM]
O=C(/C=C/c1ccco1)NC(=S)Nc1cccc([N+](=O)[O-])c1,n,n,n,20µM
Cc1nc2c(OCc3ccccc3)cccn2c1CC#N,n,x,n,u
CC(=O)c1cccc(NC(=S)NC(=O)c2cncc(Br)c2)c1,n,n,n,22µM
COc1ccc(OC)c2c1C(=O)C(Cl)=C(Cl)C2=O,n,n,n,0.16µM
Clc1ccc(-c2cccs2)nn1,n,n,n,n
CC[C@@]1(c2ccccc2C)C(=O)N(C(=O)OC)N1C(=O)OC,n,x,n,5.6µM
O=C(C1=C(O)C(=O)N(CCN2CCOCC2)C1c1cccnc1)c1cc2ccccc2o1 (stereo not given),n,n,n,u
CCOC(=O)/C(C)=N/Nc1nc(-c2ccc(NC(C)=O)cc2)cs1,n,n,n,56µM
C#CC(=O)N(c1cc(OC)ccc1OC)C(C(=O)NC1CCCC1)c1cccs1 (stereo not given),n,n,n,1µM
Cc1nn(C)c(C(=O)Sc2cccc(Cl)c2)c1[N+](=O)[O-],n,n,n,2µM
Cc1ccc(S(=O)(=O)NC(C(=O)Oc2ccc3ccc(=O)oc3c2)c2ccccc2)cc1 (stereo not given),n,n,n,50.1µM
Clc1ccc(CNc2cc(-c3ccccc3)nc3nncn23)cc1,n,x,n,n
Brc1ccc(-c2cn3nc4c(nc3n2)CCCC4)cc1,n,n,n,n
CCC(C(=O)Nc1ccccc1N1CCCC1)c1cccc(Cl)c1 (stereo not given),n,x,x,x
O=S(=O)(c1cnc2ccccc2c1)N1CCN(c2nc(-c3cccs3)nc3ccccc23)CC1,x,x,n,n
O=C(C1=C(O)C(=O)N(CCCN2CCOCC2)C1c1ccncc1)c1cc2ccccc2o1 (stereo not given),x,n,x,x
O=C(NC1CCC1)c1ccc(C#Cc2cccc(F)c2)nc1,n,x,x,x
SMILES,PI4K2A block,GALK inh,TrxR1 substrate,TrxR1 inh
O=[N+]([O-])c1cc(S(=O)(=O)C(F)(F)F)ccc1Sc1nc2ccccc2[nH]1,n,n,n,8.9µM
COc1ccc(Cl)c2sc(N(CCN(C)C)C(=O)CCS(=O)(=O)c3ccc(C)cc3)nc12,n,x,n,u
COc1cccc(N(C(=O)CCl)C(C(=O)NCCc2ccccc2)c2cccs2)c1 (stereo not given),n,n,n,14µM
Cc1cc(O)c2c(c1O)C(=O)[C@]13C(=C2O)C(=O)[C@@H]2[C@@H](O)[C@H]1[C@@H]1[C@H](O)[C@H]3C(=O)C3=C(O)c4c(O)cc(C)c(O)c4C(=O)[C@]312,-64,x,n,u
CCN1CCN(C2=C(NS(=O)(=O)c3ccc(C)cc3)C(=O)c3ccccc3C2=O)CC1,n,n,n,79µM
C#CCOCCOCCOCCNc1nc(N2CCN(C(=O)Cn3cc(CCCCN)nn3)CC2)nc(N2CCN(C(=O)[C@H]([C@@H](C)CC)n3cc(CCCN=C(N)N)nn3)CC2)n1,n,x,n,n
O=C(Cc1cc(=O)[nH][nH]1)N/N=C/c1c(Cl)cccc1Cl,n,n,n,44.7µM
O=C1C=CC(=O)C(C2=C3C(=O)N(CCc4ccccc4)CC(=O)N3CCC2)=C1,n,n,n,3.2µM
O=S(=O)(Nc1ccc(O)c(Sc2nc3ccccc3s2)c1)c1ccc(F)cc1,n,n,n,n
NS(=O)(=O)c1ccc(N=Nc2c[nH]c(=O)c(O)c2)cc1,-62,n,n,n
Cc1ccc(C)c(-n2c(SCC(=O)NCC3CCCO3)nnc2-c2ccoc2C)c1 (stereo not given),n,n,n,28.2µM
CC(=O)N1CCN(c2ccc(O)cc2)CC1,n,x,x,x
COC[C@H]1CCCN1c1ccc2c(c1)OCCCN(C1CC1)S2(=O)=O,n,x,x,x
CC(=O)c1cc(C#N)c(N2CCOCC2)nc1C,n,n,n,n
O=c1c(Cc2ccccc2)c(O)nc2n1CCS2,n,x,n,n
O=C(C1=C(O)C(=O)N(CCN2CCOCC2)C1c1cccc(F)c1)c1cc2ccccc2o1 (stereo not given),n,n,n,u
O=C(Nc1ccc(F)cc1C(F)(F)F)C1CCN(c2ncccn2)CC1,n,x,n,n
CCN(CC)CCNC(=O)c1ccc(NC(=O)c2cc(-c3ccco3)nc3ccccc23)cc1,n,n,n,u
Cc1cc2ccccn2c1C(=O)c1ccc([N+](=O)[O-])cc1[N+](=O)[O-],n,n,n,3.16µM
Cc1ccc(C2C(C(=O)c3cccs3)=C(O)C(=O)N2CCN2CCOCC2)o1 (stereo not given),n,n,n,u
O=C(CSc1nc2scc(-c3ccco3)c2c(=O)n1-c1ccccc1)NCC1CCCO1 (stereo not given),n,n,n,44.7µM
CC(C)OCCCNC(=O)c1cn(C)c2ccc(S(=O)(=O)N3CCCCCC3)cc2c1=O,n,x,n,n
O=C(c1ccco1)N1N=C(c2ccc(Cl)cc2)CC1c1ccco1 (stereo not given),n,n,n,39.8µM
Nc1cc(N)c(OCC(F)(F)F)cc1OCC(F)(F)F,u,n,n,0.32µM
O=C(Nc1ccccc1)Nc1ccc(C(=O)N2CCCC2)cc1,-62,n,n,n
SMILES,PI4K2A block,GALK inh,TrxR1 substrate,TrxR1 inh
CC(C)(C)n1ncc2c(=O)n(Cc3ccc(C#N)cc3F)cnc21,x,x,n,n
C#CCOCCOCCOCCNc1nc(N2CCN(C(=O)[C@H](CCCCN)n3cc(CC(C)O)nn3)CC2)nc(N2CCN(C(=O)[C@H](Cc3ccc(O)cc3)n3cc(CCO)nn3)CC2)n1 (stereo not given in full),n,x,n,n
O=C(c1ccc2nc(-c3ccco3)c(-c3ccco3)nc2c1)N1CCN(c2ncccn2)CC1,n,n,n,13µM
O=C1NC(=S)S/C1=C/c1ccc(N2CCOCC2)o1,n,n,n,12.6µM
O=C1C=C(NCc2ccccc2)c2ccccc2C1=O,-64,u,16µM,u
CCC(=O)N(CCC(c1ccccc1)c1ccco1)Cc1cccs1 (stereo not given),n,n,n[11.4 µM],n
CC1CCN(c2ccc(-c3cccs3)nn2)CC1,-57.0,x,n,n
COc1ccc(NC(C)=O)c([N+](=O)[O-])c1[N+](=O)[O-],n,x,n,5.01µM
COC(=O)C1CCN(C(=O)N2CCOCC2)CC1,n,n,n,n
COc1ccccc1CNc1cc(-c2ccccc2)nc2nncn12,n,x,n,35µM
Cc1cc2ccccn2c1C(=O)c1ccc([N+](=O)[O-])o1,n,n,n,11.2µM
O=C(O)c1ccccc1NS(=O)(=O)c1ccc(NNC(=S)Nc2ccc(OC(F)F)cc2)c([N+](=O)[O-])c1,n,n,n,50µM
